# About 310 (0.34%) of roughly 91,000 compounds were called active. The full list was thinned out, with actives kept by preference. A number with no mark means an inactive call. Cut-off read from the data, not from the text of the source: active = inhibition above about 80%; inactive = the rest.
# Target: Bifunctional epoxide hydrolase 2 (Homo sapiens) (UniProt P34913)
# Test: soluble epoxide hydrolase inhibitors, primary screen, biochemical, human sEH (AID 707)
# Details: recombinant human sEH enzymatic activity assay; at 2 µM; stronger effect = higher value
# Chain of Bifunctional epoxide hydrolase 2 (Homo sapiens) (P34913 whole entry, looked up): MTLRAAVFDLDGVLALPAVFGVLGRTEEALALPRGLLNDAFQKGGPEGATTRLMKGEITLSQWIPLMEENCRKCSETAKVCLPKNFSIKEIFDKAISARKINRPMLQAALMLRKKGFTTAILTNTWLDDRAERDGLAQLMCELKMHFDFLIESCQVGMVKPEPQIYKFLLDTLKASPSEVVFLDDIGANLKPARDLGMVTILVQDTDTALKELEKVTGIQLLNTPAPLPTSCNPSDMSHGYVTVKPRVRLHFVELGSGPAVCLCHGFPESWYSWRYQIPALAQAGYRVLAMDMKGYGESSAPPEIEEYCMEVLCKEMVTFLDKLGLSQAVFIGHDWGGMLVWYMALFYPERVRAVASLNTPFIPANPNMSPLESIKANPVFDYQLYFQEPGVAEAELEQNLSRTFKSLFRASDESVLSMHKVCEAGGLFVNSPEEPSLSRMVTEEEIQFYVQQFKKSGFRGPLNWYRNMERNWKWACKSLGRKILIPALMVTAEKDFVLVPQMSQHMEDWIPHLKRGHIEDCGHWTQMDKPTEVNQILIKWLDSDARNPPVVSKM
row,SMILES,inhibition
1,O=C(CSc1ccc(/C=N/NC(=O)c2cccc(F)c2)o1)Nc1ccccc1,79%
2,C=CCOC(=O)C1=C(C)NC(C)=C(C(=O)OCC=C)C1c1cccs1,-5.1%
3,COc1ccc(Cl)cc1NC(=O)CN(C)C(=O)CNC(=O)C12CC3CC(CC(C3)C1)C2,15.5%
4,CN(C)/C(CN1CCCCC1)=C1\N=C(c2ccccc2)OC1=O,6.9%
5,CCOC(=O)NCc1ccc2c(c1)OCO2,4.7%
6,COc1ccccc1N(C)S(=O)(=O)c1ccc(C(=O)N2CCC(C(N)=O)CC2)cc1,12.9%
7,Cc1cccc(NC(=S)Nc2ccc(Br)cc2)c1,17.8%
8,C/C(=N/NC(=O)c1ccc(NC(=O)c2ccc(F)cc2)cc1)c1ccccc1,-3.4%
9,O=C(/C=C/c1cc2c(cc1Br)OCO2)NCc1ccc(Cl)cc1,85.9% (active)
10,O=C(c1ccccc1)C(Cn1cncn1)C(Sc1ccccc1)c1ccccc1 (stereo not drawn),-1.8%
11,CC(=O)Nc1cccc(/C(C)=N/NC(=O)c2ccccc2Cl)c1,7.7%
12,COc1ccc(-c2cc(C(=O)n3cnc4ccccc43)c3ccccc3n2)cc1,-13.6%
13,Cc1cccc(N(C(=O)Cc2cccs2)C(C(=O)NC2CCCC2)c2ccsc2)c1 (stereo not drawn),1.9%
14,CC(=O)c1cnc(SCCN2C(=O)c3ccccc3C2=O)nc1C,8.1%
15,N#C/C(=C/c1ccc(Cl)cc1)NC(=O)c1ccccc1,3.7%
16,Cc1ccc(-n2nc(N)c3c(=O)oc(N(C)C)nc32)cc1,10.2%
17,COc1ccc(C(=O)Nc2ccccc2C(=O)N/N=C/c2ccccc2OC)cc1,4.7%
18,Fc1ccccc1COc1ccccc1CNCc1ccncc1,5.2%
19,O=C1CCN(C(=O)Nc2ccccc2)N1,2.7%
20,O=C(CCCN1C(=O)c2cccc3cccc(c23)C1=O)N1CCN(Cc2ccc3c(c2)OCO3)CC1,5.9%
21,CCC(=O)Nc1ccc(C(=O)Nc2cc(C)on2)cc1,-8.6%
22,C=CCNc1cnn(-c2ccc(C)cc2)c(=O)c1Cl,1.9%
23,O=c1cc(N2CCN(Cc3ccccc3)CC2)c(-c2ccccc2)n[nH]1,5.8%
24,C=CCNc1nc(N)c(C(=C(C#N)C#N)c2ccccc2)s1,4.9%

row,SMILES,inhibition
1,O=[N+]([O-])c1ccc(NCCCN2CCOCC2)c(Cl)c1,19.3%
2,Cc1cccc(NC(=O)c2ccc(OCC(=O)NCc3ccccc3)cc2)c1C,3.8%
3,CCCC(=O)NC(Nc1ccccc1OC)C(Cl)(Cl)Cl (stereo not drawn),6.5%
4,CC(C)NS(=O)(=O)c1ccc(NC(=O)C2CCCCC2)cc1,-3.1%
5,COc1ccc(CCNC(=O)c2ccc3c(c2)NC(=O)C(N2CCOCC2)S3)cc1OC (stereo not drawn),100% (active)
6,COc1cc(C2C(C(=O)OCCC#N)=C(C)NC3=C2S(=O)(=O)c2ccccc23)cc(OC)c1OC (stereo not drawn),8.9%
7,CC1CCCCN1CC(=O)NCc1ccc2c(c1)OCO2 (stereo not drawn),3.9%
8,O=C(COC(=O)c1ccccc1NC(=O)c1ccco1)Nc1ccc2c(c1)OC(F)(F)O2,28.3%
9,N#C/C(=C(/O)Cc1cccc2ccccc12)c1nc2ccccc2s1,-15.9%
10,O=C(CN1CCCCCC1)Nc1ccc(Br)cc1Br,9.4%
11,Cc1cc(/C=C2/SC(=O)N(CC(=O)OC(C)C)C2=O)c(C)n1C,-9.2%
12,CC(C)C(NS(=O)(=O)c1cccs1)C(=O)Nc1nc(C(C)(C)C)cs1 (stereo not drawn),3.1%
13,COc1ccc(NC(=O)Nc2ccc3nsnc3c2)cc1,75.6%
14,COc1cccc(NC(=O)Cc2ccc(C)cc2)c1,1.6%
15,CCNC(=S)Nc1cccc(Cl)c1C,-0.5%
16,Cc1ccccc1OC/C(O)=C(\C#N)c1nc2ccccc2[nH]1,-13.4%
17,CC(=O)Nc1ccccc1C(=O)C(=O)Nc1ccc(F)cc1,-20.5%
18,CONC(=O)c1cc(OCC(F)(F)F)ccc1OCC(F)(F)F,6%
19,CNS(=O)(=O)c1cnccc1N1CCN(c2cccc(C)c2)CC1,13.4%
20,CN(C)Cc1ccccc1C1(O)c2ccccc2CSc2ccccc21 (stereo not drawn),5.7%
21,CCOc1ccc(NC(=O)Nc2cc(C)on2)cc1,2.9%
22,C/C(=N\NS(=O)(=O)c1cccc([N+](=O)[O-])c1)c1cc2ccccc2o1,7.3%
23,Cc1ccc(-n2c(C)cc(/C=C(\C#N)C(=O)NCC3CCCO3)c2C)cc1 (stereo not drawn),10.8%
24,Cc1ccc(-c2nnc(-n3nnc4ccccc43)c3ccccc23)cc1,-3.9%

row,SMILES,inhibition
1,COC(=O)CN(C(=S)Nc1ccc(Cl)cc1)C1CC(=O)N(c2ccc(OC)cc2)C1=O (stereo not drawn),12.2%
2,COC(=O)c1ccccc1OCC(=O)N1CCN(c2ccc(Cl)cc2)CC1,46.4%
3,COc1ccc(C(=O)N2CCc3cc(OC)c(OC)cc3C2c2cccc([N+](=O)[O-])c2)cc1 (stereo not drawn),0.6%
4,CCCCn1c(=S)[nH]c2cc(S(=O)(=O)N3CCCCC3)ccc21,6.5%
5,Cc1ccccc1N/N=C/c1ccc(N2CCOCC2)cc1,-9.2%
6,Cc1ccc(OCC(=O)N/N=C/c2ccncc2)cc1,-19.2%
7,COC(=O)CNC(=O)c1ccccc1[N+](=O)[O-],-15.7%
8,Cc1ccc(-c2nn(-c3ccccc3)cc2/C=N/NC(=O)c2ccc3c(c2)OCO3)cc1,-6.2%
9,CC(C)(CCl)C(=O)Nc1ccc(Sc2ccc(F)cc2)cc1,28.4%
10,COc1cccc(-c2nnc(SCCOc3ccc4c(C)cc(=O)oc4c3)o2)c1,12.2%
11,CC1(C)CC(=O)C(C=NCCN2CCN(C(=S)Nc3cccc(Cl)c3)CC2)=C(O)C1,13.9%
12,Cc1ccc2nc(SCc3nnc(-c4ccccc4[N+](=O)[O-])o3)c(C#N)cc2c1,0.2%
13,CCC(=O)OCc1c(C(F)(F)F)nn(C)c1Oc1cccc(C(F)(F)F)c1,7.8%
14,Cc1ccc(-c2csc(N(Cc3ccco3)C(=O)c3cccs3)n2)cc1,-9.9%
15,O=C(CCNS(=O)(=O)c1ccccc1C(F)(F)F)NCc1ccc2c(c1)OCO2,-4.3%
16,CCCCCC(=O)Nc1ccc2oc(-c3ccncc3)nc2c1,84.3% (active)
17,O=C1c2ccccc2C(=O)c2c1cccc2N1CCN(CCO)CC1,5.4%
18,CCC(C)n1c(-c2cc(OC)c(OC)c(OC)c2)nc2nc3ccccc3nc21 (stereo not drawn),-0.7%
19,CN(C)/C=C(\C#N)C(=O)c1cccnc1Oc1ccc(F)cc1F,12.8%
20,Cc1cc(C(=O)OCC(=O)Nc2ccc(F)c(F)c2)c(C)o1,7.9%
21,Cc1nn(CC(=O)Nc2nc3ccccc3s2)c(C)c1[N+](=O)[O-],-6.1%
22,CC(Oc1ccc(Cl)cc1Cl)C(=O)/C=C/N(C)C (stereo not drawn),15.1%
23,O=C(CSc1ncnc2c1cnn2CCc1ccccc1)Nc1ccc(F)cc1,20.5%
24,Cc1cc2cc3c(N)[nH]nc3nc2cc1C,4.3%

row,SMILES,inhibition
1,O=C(CNC(=O)Cc1ccccc1)NCC(=O)OCC(=O)c1ccccc1Cl,-0.5%
2,Cc1noc(C)c1S(=O)(=O)N(CC(=O)NCc1ccc(Cl)cc1)c1ccc2c(c1)OCO2,14.5%
3,C=CCNC(=O)c1sc(SC)cc1-c1ccc(Cl)cc1,-13.7%
4,CCOc1ccc(C(CCc2ccccc2)NC(=O)c2ccc(OC)c(OC)c2)cc1OCC (stereo not drawn),-23.6%
5,COc1ccc2c(c1)SC(C)CC2=O (stereo not drawn),-11.8%
6,CSCc1cc(N2CCOCC2)nc(SCc2ccc(Cl)cc2Cl)n1,-22.1%
7,CC(=O)c1cccc(NC(=O)Nc2ccc(C)cc2)c1,48.2%
8,O=C(Nc1ccc2oc(-c3ccc4ccccc4c3)nc2c1)c1cccs1,34.6%
9,CCCCNC(=O)CSc1nc2ccc(NC(=O)CSc3nnc(COc4ccccc4C)n3C)cc2s1,88.5% (active)
10,O=C(NNS(=O)(=O)c1ccc(Cl)cc1)C1CCN(Cc2ccccc2)CC1,-4%
11,O=C(CN1C(=O)NC(Cc2ccccc2)(Cc2ccccc2)C1=O)NCC1CCCCC1,-8.9%
12,N#Cc1ccc(-c2ccc(Cl)cc2)nc1Oc1ccc(F)cc1,7.8%
13,Cc1cccc(NC(=O)Nc2cccc(Oc3c(F)c(F)c(F)c(F)c3F)c2)c1,80.6% (active)
14,O=[N+]([O-])c1ccccc1NCc1ccc(Cl)cc1,-1%
15,N#Cc1ccsc1NC(=O)CN1CCCCC1,-1.4%
16,COc1ccc(/C=C(/NC(=O)c2ccc(C)cc2)c2nc3ccccc3[nH]2)cc1OC,1.8%
17,COC(=O)C(NC(=O)c1ccc(OC)cc1)(Nc1ncc(S(=O)(=O)c2ccc([N+](=O)[O-])cc2)s1)C(F)(F)F (stereo not drawn),-1.7%
18,Cc1cc2c(c(=O)n1C)C(C(C)C)C(C#N)=C(N)O2 (stereo not drawn),-3.6%
19,Cc1ccccc1OCc1nnc(SCC(=O)N2c3ccccc3Sc3ccc(Cl)cc32)o1,-2.3%
20,CC(C)CNC(=S)NNC(=O)c1ccccc1OC(F)F,-9.6%
21,COc1ccc(/C=C2\CCCC3C2=NN(C(=O)c2scnc2C)C3c2ccc(OC)cc2)cc1 (stereo not drawn),-10.6%
